The source of these data is PubChem BioAssay (NCATS).

SMILES strings stand for the structures. “And” between values parts separate entries of the source, which are not always exact repeats. Equal entries are not always repeated. Results filed as inconclusive are left out. The source holds several records for some structures; these can differ, active in one and inactive in another. The source made the active and inactive calls. Calls come from the whole dose curve; as a rule, active = well fitted curve in the direction sought with a large enough effect; inconclusive = small, poorly fitted or top-dose-only effect, or another doubt; inactive = no such curve, though single readings can be large; an effect the other way counts as inactive or inconclusive.

Test [1] can be described thus: Viability qHTS for spleen associated tyrosine kinase inhibitor (SYKi) drug resistant MV4-11 cells (AID 1963824). Note: nearly all actives have a fitted effect of over 35% in size. The gist of the method: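 SYK-inhibitor-resistant MV4-11 AML cells were seeded at 500 per well onto compound and cultured 72 hours (37 °C, 5% CO2). CellTiter-Glo was then added, and after 10 min at room temperature, luminescence gave viability.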
Test [2] is described as follows: Quantitative highthroughput screen to assess conditional lethalithy of NOMO1 cells grown in RPMI1640 with untreated serum (RPMI+s) (AID 1963876).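 For Viability: 100% = DMSO wells and 0% = empty wells without cells.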 Note: nearly all actives have a fitted effect of over 35% in size. The gist of the method:
(§1)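 Each medium arm—HPLM with 10% dialyzed FBS, or RPMI1640 with 5 mM glucose and 10% untreated or dialyzed FBS—was screened against an 11-point, 3-fold compound titration for 48 h at 37 °C, with CellTiter-Glo luminescence as endpoint.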

Test [3] in a line: Quantitative highthroughput screen to assess conditional lethalithy of NOMO1 cells grown in RPMI1640 with dialyzed fetal bovine serum (RPMI+ds) (AID 1963877).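 For Viability: series mostly up to about 46 µM; 100% = DMSO control wells and 0% = empty wells.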 Note: nearly all actives have a fitted effect of over 30% in size. The procedure, abridged:
as §1

Test [4] is described as follows: Quantitative highthroughput screen to assess conditional lethalithy of P12 Ichikawa cells grown in Human Plasma-Like Medium with dialyzed fetal bovine serum (HPLM+ds) (AID 1963879). For Viability: series mostly up to about 46 µM. Note: nearly all actives have a fitted effect of over 35% in size. To be noted: Potency: viability. The gist of the method:
as §1

Test [5] can be described thus: Quantitative highthroughput screen to assess conditional lethalithy of SEM cells grown in Human Plasma-Like Medium with dialyzed fetal bovine serum (HPLM+ds) (AID 1963882). For Viability: series mostly up to about 46 µM. Note: nearly all actives have a fitted effect of over 35% in size. The gist of the method: as §1
Test [6] is described as follows: Quantitative highthroughput screen to assess conditional lethalithy of SEM cells grown in RPMI1640 with unreated serum (RPMI+s) (AID 1963883).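 For Viability: 100% = DMSO wells and 0% = empty wells without cells.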 Note: nearly all actives have a fitted effect of over 35% in size. The gist of the method: as §1
Test [7] in a line: Quantitative highthroughput screen to assess conditional lethalithy of SEM cells grown in RPMI1640 with dialyzed fetal bovine serum (RPMI+ds) (AID 1963884).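 For Viability: series mostly up to about 46 µM; 100% = DMSO control wells and 0% = empty wells without cells.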 Note: nearly all actives have a fitted effect of over 35% in size. The gist of the method:
as §1

A short description of test [8]: Cellular viability qHTS for adrenocortical cancer (ACC) cell line SW-13 (AID 1963989).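 For activity (max response): cells grown in serum-free medium with ITS supplement; % is set by controls: 0 for no effect and ±100 for the full control effect.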 Note: nearly all actives have a fitted effect of over 65% in size. The following applies: SW-13 ACC cells viability, CellTiter-Glo, 48 h; activity (max response): stronger effect = lower value. The procedure, abridged:
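SW-13 cells in ITS-supplemented serum-free DMEM were plated overnight, then exposed for 48 h at 37C to compound titrations (up to 46 uM final). Viability was read by CellTiter-Glo luminescence; four-parameter logistic fits gave IC50 and efficacy.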

Test [9] can be described thus: Cellular viability qHTS for adrenocortical cancer (ACC) cell line NCI-H295R (AID 1963990). Note: nearly all actives have a fitted effect of over 60% in size. The gist of the method: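 Luminescent ATP read-out (CellTiter-Glo, 20 min RT) after 48 h drug exposure of NCI-H295R cells; a titration up to 46 uM final. Data normalized to doxorubicin (100% inhibition) and DMSO (0%); 4-parameter fit gives IC50, max response.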
The nature of test [10]: Quantitative highthroughput screen to assess conditional lethalithy of NOMO1 cells grown in Human Plasma-Like Medium with dialyzed fetal bovine serum (HPLM+ds) (AID 1963878).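 For Viability: 100% = DMSO wells and 0% = empty wells on each plate.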 Note: nearly all actives have a fitted effect of over 35% in size. The gist of the method:
as §1

Test [11] in a line: Quantitative highthroughput screen to assess conditional lethalithy of P12 Ichikawa cells grown in RPMI1640 with dialyzed fetal bovine serum (RPMI+ds) (AID 1963880).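 For Viability: 100% = DMSO wells and 0% = empty wells on each plate.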 Note: nearly all actives have a fitted effect of over 35% in size. The following applies: Potency: P12-Ichikawa viability. The gist of the method:
as §1

Test [12] can be described thus: Quantitative highthroughput screen to assess conditional lethalithy of P12 Ichikawa cells grown in RPMI1640 with untreated serum (RPMI+s) (AID 1963881).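 For Viability: series mostly up to about 46 µM; 100% = DMSO wells and 0% = empty wells without cells.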 Note: nearly all actives have a fitted effect of over 35% in size. To be noted: Potency: viability. The gist of the method: as §1
Potency is the fitted concentration of half-maximal effect.

On to `COc1cc([C@@H]2c3cc4c(cc3[C@H](O)[C@H]3COC(=O)[C@@H]23)OCO4)cc(OC)c1OC`, for which the Potency in [1] was 0.372 µM (active); in test [2], 0.418 µM (active); in test [3], 0.526 µM (active); in [4], 0.332 µM (active); in test [5], 0.296 µM (active); in [6], 0.296 µM (active). Also, the figures for the Potency in test [7], in test [8] and in [9] were 0.264 µM (active), 0.631 µM (active) and 0.501 µM (active), respectively.
For `CNS(=O)(=O)Cc1ccc2[nH]cc(CCN(C)C)c2c1`, the Potency result in [1], in test [2], in [10], in test [4], in test [11] and in test [12] was “inactive” throughout. In addition, the Potency result in [5], in test [6] and in test [7] was “inactive” in each case. In test [8], the activity (max response) is 3.13% (inactive).
Consider `NCc1ccc(OCCCc2sc(-c3ccc4c(c3)/C(=N/Nc3nc5ccccc5s3)CCC4)nc2C(=O)O)cc1`, for which the Potency in [1] was 9.34 µM (active); in test [2], 0.0059 µM (active); in [3], 0.0166 µM (active); in test [4], 0.0047 µM (active); in test [11] it was 0.0093 µM (active); in test [12], 0.0331 µM (active). In [7], the Potency was 0.0047 µM (active). For the same molecule, the activity (max response) in test [8] was -8.27% (inactive). Further, the Potency entry in [9] was “inactive”.
Turning to `CC(C)(C)c1nc2c3cc[nH]c(=O)c3c3cc(F)ccc3c2[nH]1`, the Potency in [1] was 0.651 µM (active); in test [2] it was 5.9 µM (active); in [3] it was 4.69 µM (active); in test [10], 2.09 µM (active). For the same molecule, the activity (max response) in [8] is -16.1% (inactive). In addition, in [9], the Potency result was “inactive”.
For the molecule `CCc1nc(-c2cccc(C)c2)c(-c2ccnc(NC(=O)c3ccccc3)c2)s1`, the Potency in [1] is 20.6 µM (active); in [8] it was 25.1 µM (active); in test [9] it was 28.2 µM (active). For the same molecule, the Potency result in test [2], in test [3] and in test [5] was “inactive” each time.
On to `O=C1NC(=O)C(c2ccccc2[N+](=O)[O-])=C1Nc1ccc(O)c(Cl)c1`, for which the Potency in test [1] is 16.6 µM (active); in test [2], 18.7 µM (active); in [3] it was 18.7 µM (active); in test [11], 14.8 µM (active); in test [5], 16.6 µM (active). The activity (max response) in test [8] was -17.3% (inactive). Also, in [9], the Potency entry was “inactive”.
In the case of `CCNC(=O)c1noc(-c2cc(C(C)C)c(O)cc2O)c1-c1ccc(CN2CCOCC2)cc1`, the Potency in test [1] was 0.0073 µM (active); in [2], 0.0833 µM (active); in test [3] it was 0.0833 µM (active); in test [6], 0.0418 µM (active); in test [8] it was 0.0708 µM (active).
Turning to `Cc1cc2c(cc1C1(c3ccc(C(=O)O)cn3)CC1)C(C)(C)CCC2(C)C`, the Potency in test [1] is 0.468 µM (active); in test [7], 0.0662 µM (active). Moreover, the Potency result in [2], in [3], in [4], in [11], in test [12] and in test [5] was “inactive” throughout. Besides, in [9], the Potency entry is “inactive”. The activity (max response) in test [8] was 9.77% (inactive).
`CN(Cc1cc(Br)cc(Br)c1N)C1CCCCC1`: the Potency in [1] is 10.6 µM (active). In addition, the Potency entry in test [2], in test [4], in test [11], in test [12], in [6] and in test [7] was “inactive” throughout.
For `Cc1ccc(C(=O)c2cc(O)c(O)c([N+](=O)[O-])c2)cc1`, the Potency in test [1] was 23.5 µM (active); in [9], 23.1 µM (active) and 31.6 µM (active). In addition, the Potency entry in test [2], in test [4], in test [11], in test [12], in test [5] and in test [6] was “inactive” throughout. Also, in [7], the Potency entry is “inactive”.
Turning to `CCCCn1c(=O)n(Cc2ccccc2F)c(=O)c2[nH]c(Cc3ccc(NC(C)=O)cc3)nc21`, in test [1], the Potency was 18.6 µM (active). Moreover, the Potency result in test [2], in [10], in test [11], in test [12], in [5] and in test [6] was “inactive” in each case. Further, the Potency entry in [7] and in [9] was “inactive” throughout. In test [8], the activity (max response) is -3.74% (inactive).
For the molecule `CS(=O)(=O)c1ccc(-c2cnc(N)c(C(=O)Nc3ccccc3)n2)cc1`, the Potency in [1] was 2.91 µM (active); in [12] it was 8.33 µM (active); in test [5], 8.33 µM (active); in test [6] it was 9.35 µM (active); in test [7], 8.33 µM (active). The Potency entry in test [2] and in test [4] was “inactive” throughout.
Take `Nc1nc2[nH]cc(CCc3ccc(C(=O)N[C@@H](CCC(=O)O)C(=O)O)cc3)c2c(=O)[nH]1`: the Potency is 0.263 µM (active) in [1] and 3.16 µM (active) in [9]. The Potency entry in test [2] was “inactive”.
Take `O=C(Nc1ccc(Oc2ccnc3[nH]ccc23)c(F)c1)c1cccn(-c2ccc(F)cc2)c1=O`: the Potency is 0.0146 µM (active) in test [1] and 8.33 µM (active) in test [5]. The Potency result in [2], in test [10], in [4], in [11], in [12] and in [9] was “inactive” in each case.
On to `CN(C)c1ccccc1CN1CCCN(Cc2ccccc2N(C)C)C1c1ccncc1`, for which the Potency in [1] is 7.42 µM (active); in test [9], 28.2 µM (active). For the same molecule, the Potency entry in test [2], in test [4], in test [11], in test [12] and in test [5] was “inactive” in each case.
On to `CCOC(=O)c1c(C)n(C)c2ccc(O)cc12`, for which the Potency in test [1] was 7.5 µM (active) and inactive. The Potency result in test [2], in test [4], in test [12], in [5] and in test [9] was “inactive” in each case. In addition, the activity (max response) in test [8] is 5.26% (inactive) and -18.4% (inactive).
In the case of `CN(C)CC(C)(C)CNc1nn2c(-c3ccccc3)nnc2cc1C1CCC1`, the Potency in test [1] was 0.0103 µM (active); in test [2], 20.9 µM (active); in test [10], 10.5 µM (active); in test [12], 16.6 µM (active). For the same molecule, in test [8], the activity (max response) was -3.73% (inactive).
As to `OCCN(CCO)c1nc(N2CCCCC2)c2nc(N(CCO)CCO)nc(N3CCCCC3)c2n1`, the Potency is 18.8 µM (active) and 14.8 µM (active) in test [1]; 5.17 µM (active) in test [8]; 1.46 µM (active) and inactive in test [9]. Further, the Potency result in [2] and in [5] was “inactive” throughout. For the same molecule, the activity (max response) in test [8] was -9.57% (inactive).
As for `O=c1cc(-c2ccccc2)oc2cc(O)c(O)c(O)c12`, the Potency in test [1] is 18.6 µM (active); in test [2], 5.9 µM (active); in test [4] it was 5.9 µM (active); in test [12], 9.35 µM (active); in test [6], 4.18 µM (active); in [7] it was 8.33 µM (active). For the same molecule, in test [10], the Potency result was “inactive”. Also, the activity (max response) in [8] was -15.6% (inactive).
